# According to PubChem BioAssay (Tox21):
# Results filed as inconclusive are left out. Where a call stands in place of a potency, no number is given. Active and inactive are the calls of the source. Calls come from the whole dose curve; as a rule, active = well fitted curve in the direction sought with a large enough effect in the repeat runs; inconclusive = weak or mixed curves; inactive = no such curve, though single readings can be large; an effect the other way counts as inactive or inconclusive.
# Test: qHTS assay to identify small molecule antagonists of the glucocorticoid receptor (GR) signaling pathway - cell viability counter screen (AID 720693); note: nearly all actives have a fitted effect of over 55% in size
# Conditions: GR-bla HeLa viability, CellTiter-Glo luminescence, 18 h, with 5 nM dexamethasone present; series mostly up to 58.5 µM
SMILES,Potency,"viability change, negative = cytotoxic"
CCCCC/C=C/CC(=O)OC,inactive,–
Cc1nc2ccccc2c(=O)o1,inactive,–
CCN(CCO)c1cccc(C)c1,inactive,–
FC(F)(F)/C(=N\OCC1OCCO1)c1ccc(Cl)cc1,inactive,–
C=CCCCCCCCCCCC,–,4.18% [at 7.04 µM] (inactive)
CCCCCCCCCCCCCC(=O)OC,inactive,–
NC(Cc1c[nH]c2ccccc12)C(=O)O (stereo not given),inactive,–
CNC(=O)C(c1ccccc1)c1ccccc1,inactive,–
Cc1nc(C)nc(N2C[C@@H](C)N(c3ccnc([C@@H](C)O)n3)[C@@H](C)C2)n1,inactive,–
NS(=O)(=O)c1cc2c(cc1Cl)NC(C(Cl)Cl)NS2(=O)=O (stereo not given),inactive,–
O=C(O)c1ccccc1C(=O)Nc1ccc(S(=O)(=O)Nc2nccs2)cc1,inactive,–
C[C@H](CCC(=O)NCC(=O)O)[C@H]1CC[C@H]2[C@@H]3[C@H](O)C[C@@H]4C[C@H](O)CC[C@]4(C)[C@H]3C[C@H](O)[C@]12C,inactive,–
COc1ccc(/C=N/NC(=O)c2ccncc2)cc1OC,inactive,–
C=CCOc1cc(Cl)ccc1C(=O)NCCN(CC)CC,inactive,–
CCCCCCCC[Si](OCC)(OCC)OCC,inactive,–
O=C(CN1CCN(Cc2ccc3c(c2)OCO3)CC1)N1c2ccccc2Sc2ccccc21,inactive,–
O=C1c2ccccc2-c2ccccc21,inactive,–
CC(C)COC(=O)/C=C/c1ccccc1,inactive,–

SMILES,Potency,"viability change, negative = cytotoxic"
CN(C1CCCCC1)S(=O)(=O)c1ccccc1N,inactive,–
O=C1OC(=O)c2cc(Oc3ccc4c(c3)C(=O)OC4=O)ccc21,inactive,–
Nc1cc(C(=O)O)ccc1Cl,inactive,–
CCc1nccnc1C,inactive,–
CC(=O)OCCCc1ccccc1,inactive,–
CC(C)COC(=O)CCCCC(=O)OCC(C)C,inactive,–
CCN1CN(CC)CN(CC)C1,inactive,–
CCS(=O)(=O)CCn1c([N+](=O)[O-])cnc1C,inactive,–
CC(C)=CC(C)(C)C,inactive,–
OC[C@@H](O)[C@H](O)[C@@H](O)[C@@H](O)CO,inactive,–
CCC(=O)OCCC(C)CCC=C(C)C (stereo not given),inactive,–
CCCCCCCCC(=O)OCC,inactive,–
FC(F)(F)c1ccc(Cl)cc1Cl,inactive,–
O=c1cc(O)c(Cl)c[nH]1,inactive,–
CC(=O)c1ccc(OCC(=O)N2CCCCC2)cc1,inactive,–
CCCCCCCCCCCCC,inactive,–
COc1ccc(NS(=O)(=O)c2ccc(N)cc2)nn1,inactive,–

# Test: qHTS assay for identifying genotoxic compounds that show differential cytotoxicity against isogenic chicken DT40 cell lines with known DNA damage response pathways - wild type cell line (AID 743012); note: nearly all actives have a fitted effect of over 60% in size; note: potency is the fitted concentration of half-maximal effect
# Conditions: DT40 wild type chicken cells viability, CellTiter-Glo, 40 h; series mostly up to 68.4 µM
# How it was run: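 Wild-type DT40 cells (300/well) exposed to compounds for 40 hours at 37 C/5% CO2. Viability read by CellTiter-Glo luminescence after 30 min at room temperature.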
row,SMILES,Potency
1,CCCCC/C=C/CC(=O)OC,inactive
2,Cc1nc2ccccc2c(=O)o1,inactive
3,CCN(CCO)c1cccc(C)c1,inactive
4,FC(F)(F)/C(=N\OCC1OCCO1)c1ccc(Cl)cc1,inactive
5,CCCCCCCCCCCCCC(=O)OC,inactive
6,NC(Cc1c[nH]c2ccccc12)C(=O)O (stereo not given),inactive
7,CNC(=O)C(c1ccccc1)c1ccccc1,61.1 µM (active)
8,Cc1nc(C)nc(N2C[C@@H](C)N(c3ccnc([C@@H](C)O)n3)[C@@H](C)C2)n1,inactive
9,NS(=O)(=O)c1cc2c(cc1Cl)NC(C(Cl)Cl)NS2(=O)=O (stereo not given),inactive
10,O=C(O)c1ccccc1C(=O)Nc1ccc(S(=O)(=O)Nc2nccs2)cc1,inactive
11,C[C@H](CCC(=O)NCC(=O)O)[C@H]1CC[C@H]2[C@@H]3[C@H](O)C[C@@H]4C[C@H](O)CC[C@]4(C)[C@H]3C[C@H](O)[C@]12C,inactive
12,COc1ccc(/C=N/NC(=O)c2ccncc2)cc1OC,inactive
13,C=CCOc1cc(Cl)ccc1C(=O)NCCN(CC)CC,15 µM (active)
14,CCCCCCCC[Si](OCC)(OCC)OCC,inactive
15,O=C(CN1CCN(Cc2ccc3c(c2)OCO3)CC1)N1c2ccccc2Sc2ccccc21,13.3 µM (active)
16,CC(C)COC(=O)/C=C/c1ccccc1,inactive
17,CN(C1CCCCC1)S(=O)(=O)c1ccccc1N,30.6 µM (active)
18,CCc1nccnc1C,inactive
19,CC(=O)OCCCc1ccccc1,inactive
20,CC(C)COC(=O)CCCCC(=O)OCC(C)C,inactive
21,CCN1CN(CC)CN(CC)C1,inactive
22,CCS(=O)(=O)CCn1c([N+](=O)[O-])cnc1C,inactive
23,CC(C)=CC(C)(C)C,inactive
24,CCC(=O)OCCC(C)CCC=C(C)C (stereo not given),inactive
25,CCCCCCCCC(=O)OCC,inactive
26,FC(F)(F)c1ccc(Cl)cc1Cl,inactive
27,O=c1cc(O)c(Cl)c[nH]1,inactive
28,CC(=O)c1ccc(OCC(=O)N2CCCCC2)cc1,inactive
29,CCCCCCCCCCCCC,inactive
30,COc1ccc(NS(=O)(=O)c2ccc(N)cc2)nn1,inactive

# Test: qHTS assay for identifying genotoxic compounds that show differential cytotoxicity against isogenic chicken DT40 cell lines with known DNA damage response pathways - Rev3 mutant cell line (AID 743014); note: nearly all actives have a fitted effect of over 55% in size
# Conditions: chicken DT40 Rev3-/- viability, CellTiter-Glo, 40 h; series mostly up to 68.4 µM
SMILES,"activity, negative = cytotoxicity",Potency
C=CCCCCCCCCCCC,4.5% [at 8.53 µM] (inactive),–
O=C1c2ccccc2-c2ccccc21,–,inactive
O=C1OC(=O)c2cc(Oc3ccc4c(c3)C(=O)OC4=O)ccc21,–,inactive
Nc1cc(C(=O)O)ccc1Cl,–,inactive
OC[C@@H](O)[C@H](O)[C@@H](O)[C@@H](O)CO,–,inactive

# Test: qHTS assay for identifying genotoxic compounds that show differential cytotoxicity against isogenic chicken DT40 cell lines with known DNA damage response pathways - Rad54/Ku70 mutant cell line (AID 743015); note: nearly all actives have a fitted effect of over 60% in size; note: potency is the fitted concentration of half-maximal effect
# Conditions: DT40 Rad54/Ku70 mutant viability, CellTiter-Glo, 40 h; series mostly up to 66.8 µM
SMILES,Potency,"activity change, negative = cytotoxicity"
Cc1nc2ccccc2c(=O)o1,inactive,–
FC(F)(F)/C(=N\OCC1OCCO1)c1ccc(Cl)cc1,inactive,–
C=CCCCCCCCCCCC,–,-12.6% [at 8.55 µM] (inactive)
NC(Cc1c[nH]c2ccccc12)C(=O)O (stereo not given),inactive,–
C[C@H](CCC(=O)NCC(=O)O)[C@H]1CC[C@H]2[C@@H]3[C@H](O)C[C@@H]4C[C@H](O)CC[C@]4(C)[C@H]3C[C@H](O)[C@]12C,inactive,–
CCCCCCCC[Si](OCC)(OCC)OCC,inactive,–
O=C(CN1CCN(Cc2ccc3c(c2)OCO3)CC1)N1c2ccccc2Sc2ccccc21,26.6 µM (active),–
O=C1c2ccccc2-c2ccccc21,inactive,–
CN(C1CCCCC1)S(=O)(=O)c1ccccc1N,54.5 µM (active),–
O=C1OC(=O)c2cc(Oc3ccc4c(c3)C(=O)OC4=O)ccc21,inactive,–
Nc1cc(C(=O)O)ccc1Cl,inactive,–
CC(C)=CC(C)(C)C,inactive,–
OC[C@@H](O)[C@H](O)[C@@H](O)[C@@H](O)CO,inactive,–
CCCCCCCCC(=O)OCC,inactive,–
CCCCCCCCCCCCC,inactive,–
